Drawing on PubChem BioAssay (NCATS), this text covers Potency, max response and outcome for 20 compounds.

For test [1], the system named is NIH3T3. Description: Cytotoxic Profiling of Annotated Libraries Using Quantitative High-Throughput Screening (AID 1296008). Conditions: Five cell lines viability, CellTiter-Glo ATP luminescence, 48-72 h; max response: active compounds read low. The gist of the method:
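Cytotoxicity was measured as CellTiter-Glo ATP luminescence, read after 10 min at room temperature. Compound treatment of the cells lasted 48 or 72 hr at 37 degrees Celsius in a qHTS format.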

Test [2] has as its system MCC-13. Description: qHTS assay to identify novel small-molecules to repurpose for Merkel cell carcinoma treatment (AID 1296009). Conditions: MCC and control cell lines, CellTiter-Glo viability, 72 h; series mostly up to 46 µM. The gist of the method:
(§1)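 Cell viability, measured as CellTiter-Glo luminescence, was normalized between DMSO and no-cell wells. The cells had been exposed to 8- or 11-point compound dilutions for 72 hr at 37 degree celsius.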
In general terms: Quantitative high-throughput screening tests each substance at several concentrations.

In test [3] the test system is MCC-26. Described as above. Conditions: MCC and control cell lines, CellTiter-Glo viability, 72 h; series mostly up to 46 µM. The gist of the method: as §1
(ATP-based viability assays read luminescence as a measure of living cells.)

Test [4] relates to MKL-1. The test is described as above. Conditions: MCC and control cell lines, CellTiter-Glo viability, 72 h; series mostly up to 46 µM. The gist of the method: as §1
The test system of test [5] is MKL-2. The test is described as above. Conditions: MCC and control cell lines, CellTiter-Glo viability, 72 h; series mostly up to 46 µM. The gist of the method: as §1
Test [6] concerns UISO. The description is as above. The conditions noted are these: MCC and control cell lines, CellTiter-Glo viability, 72 h; series mostly up to 46 µM. In short, it runs like this:
as §1

The subject of test [7] is NIH3T3. The description is as above. The conditions noted are these: MCC and control cell lines, CellTiter-Glo viability, 72 h; at 44.8 µM (top of the series) unless noted. The gist of the method: as §1
Test [8] relates to WaGa. The description is as above. Conditions: MCC and control cell lines, CellTiter-Glo viability, 72 h; series mostly up to 46 µM. In short, it runs like this: as §1

Each structure is given as a SMILES string. Where “and” joins values, the source holds several entries; their conditions need not be identical. Equal values may be shown once. Results filed as inconclusive are left out. Values without a mark were called inactive. Calls of active or inactive are those of the source. Calls come from the whole dose curve; as a rule, active = well fitted inhibition curve with a large enough effect; inconclusive = small, poorly fitted or top-dose-only effect; inactive = flat fitted curve, though single readings scatter.
% is set by controls: 0 for no effect and ±100 for the full control effect; potency is the fitted concentration of half-maximal effect.
Note: nearly all actives have a fitted effect of over 60% in size.

As to `O=C1C(Cl)=C(NCCN2CCOCC2)C(=O)c2ncccc21`, the Potency in test [1] is 2.64 µM (active); in test [2], 16.6 µM (active); in test [3] it was 8.33 µM (active); in test [4], 1.32 µM (active); in test [5], 2.96 µM (active); in test [6], 8.33 µM (active).

Regarding `C[C@H](NC(=O)c1sccc1OCc1ccc(Cl)cc1)c1ccccc1`, the max response in test [1] is -27.6%. Besides, the Potency entry in test [2], in test [3] and in test [4] was “inactive” throughout.

For the compound `COc1ccc(-c2coc3cc(O)cc(O)c3c2=O)cc1`, the compound was classed as inactive in test [1] and in test [7]. Besides, the Potency result in test [2], in test [3], in test [4], in test [5], in test [6] and in test [8] was “inactive” throughout.

Consider `Nc1ncnc2c1ncn2[C@@H]1O[C@H](CO)C[C@@H]1O`, for which, in test [1], the max response was -2.75%. Besides, the Potency entry in test [2], in test [3], in test [4], in test [5] and in test [6] was “inactive” each time. Besides, the Potency in test [8] is 14.8 µM (active).

For the compound `O=C(CCN1CCN(C(=O)OCc2cc(Cl)cc(Cl)c2)CC1)c1ccc2[nH]c(=O)oc2c1`, the max response in test [1] was 1.12% and -60.6%. Moreover, the Potency entry in test [2], in test [3], in test [4], in test [5], in test [6] and in test [8] was “inactive” in each case.

As for `COC[C@@H](c1ccc(C(F)(F)F)cc1)N1CCN(C2(C)CCN(C(=O)c3c(C)ncnc3C)CC2)C[C@H]1C`, in test [1], the max response is 4.62%. Besides, the Potency result in test [2], in test [3], in test [4], in test [5], in test [6] and in test [8] was “inactive” throughout.

For the compound `CN(C)Cc1ccc(-c2nc3cccc4c3n2CCNC4=O)cc1`, the max response in test [1] is -8.05% and -9.14%. Further, the Potency result in test [2], in test [3], in test [4], in test [6] and in test [8] was “inactive” in each case.

As for `C[C@]12CCC3c4ccc(O)cc4CCC3C1CCC2=O` (some centres not stated), the max response in test [1] is -7.72%. For the same compound, the Potency entry in test [2], in test [3], in test [4], in test [5] and in test [8] was “inactive” throughout.

On to `CC(C)(C)OC(=O)N[C@H]1CCCCCC=C[C@@H]2C[C@@]2(C(=O)NS(=O)(=O)C2CC2)NC(=O)[C@@H]2C[C@@H](OC(=O)N3Cc4cccc(F)c4C3)CN2C1=O`, for which, in test [1], the max response was -0.939%. Also, the Potency result in test [2], in test [3], in test [4], in test [5], in test [6] and in test [8] was “inactive” each time.

For the compound `Cc1c(NC(=O)c2ccc(C(C)(C)C)cc2)cccc1-c1cn(C)c(=O)c(Nc2ccc(C(=O)N3CCOCC3)cc2)n1`, the max response in test [1] is -19.5% and -5.9%. The Potency entry in test [2], in test [3], in test [4], in test [5] and in test [8] was “inactive” in each case.

Take `O=C1NC(=O)C(=Cc2ccc(-c3ccc(F)cc3)o2)S1`: the max response in test [1] was -13.2%. For the same compound, the Potency result in test [2], in test [3], in test [4], in test [5], in test [6] and in test [8] was “inactive” in each case.

For `COc1ccc(-c2oc3c(CC=C(C)C)c(OC4O[C@H](CO)[C@@H](O)[C@H](O)[C@@H]4O)cc(O)c3c(=O)c2OC2O[C@@H](C)[C@H](O)[C@@H](O)[C@@H]2O)cc1` (some centres not stated), the max response in test [1] is -16.5%. In addition, the Potency entry in test [2], in test [3], in test [4] and in test [8] was “inactive” in each case.

Consider `CCc1ccc(C=C2SC(=S)NC2=O)cc1`, for which the max response in test [1] is -14.4%. For the same compound, the Potency entry in test [2], in test [3], in test [4], in test [5], in test [6] and in test [8] was “inactive” throughout.

Regarding `C[C@@H]1CCN(C(=O)CC#N)C[C@H]1N(C)c1ncnc2[nH]ccc12`, the max response in test [1] is -18.3%. In addition, the Potency result in test [2], in test [3], in test [4], in test [5], in test [6] and in test [8] was “inactive” each time.

Regarding `CC1(C)CCC(CN2CCN(c3ccc(C(=O)NS(=O)(=O)c4ccc(NCC5CCOCC5)c([N+](=O)[O-])c4)c(Oc4cnc5[nH]ccc5c4)c3)CC2)=C(c2ccc(Cl)cc2)C1`, the max response in test [1] is -21% and 4.74%. The Potency result in test [2], in test [3], in test [4], in test [6] and in test [8] was “inactive” in each case.

With `CCCCCNC(=O)N1CCC(CN(Cc2ccc(Cl)cc2)Cc2ccc([N+](=O)[O-])s2)C1` (configuration not stated), in test [1], the max response was -17.3%. For the same compound, the Potency result in test [2], in test [3], in test [4], in test [6] and in test [8] was “inactive” throughout.

Take `CN1[C@@H]2CCC[C@@H]1CC(NC(=O)c1nn(C)c3ccccc13)C2` (some centres not stated): the max response in test [1] was 0.235%. Besides, the Potency entry in test [2], in test [3], in test [4], in test [5], in test [6] and in test [8] was “inactive” throughout.

`Oc1ccc(C2=Cc3ccc(O)cc3OC2)cc1`: the Potency in test [1] is 7.43 µM (active); in test [2], 10.5 µM (active); in test [3], 20.9 µM (active); in test [4], 2.96 µM (active); in test [8], 2.35 µM (active).

As to `Cc1ccc(C(=O)Nc2cccc(C(F)(F)F)c2)cc1Nc1nc(-c2cccnc2)nc2c1cnn2C`, the Potency in test [1] was 9.35 µM (active). For the same compound, the Potency result in test [2], in test [3], in test [4], in test [5] and in test [8] was “inactive” throughout.

`O=c1cc(N2CCOCC2)oc2c(-c3cccc4c3sc3ccccc34)cccc12`: the Potency in test [1] is 16.6 µM (active). For the same compound, the Potency result in test [2], in test [3], in test [4], in test [5], in test [6] and in test [8] was “inactive” throughout.
